Among the data in PubChem BioAssay (NCI) are growth values, retold here.

Holding throughout (test): NCI-60 one-dose screen, 48 h (100 = growth as untreated, 0 = no growth, -100 = all killed)
One assay concerns NCI-H226 lung. The following applies: 10 µM.
A further assay relates to NCI-H322M lung. The following applies: 10 µM.
A further assay deals with HOP-62 NSCLC. The following applies: 10 µM.
A further assay deals with NCI-H460 lung. The conditions noted are these: 10 µM.
The next assay deals with NCI-H522 lung. The conditions noted are these: 10 µM.
The next assay has as its system COLO 205 colon. The following applies: 10 µM.
The subject of a further assay is DU-145 prostate. The conditions noted are these: 10 µM.
For the next assay, the system named is K-562 leukemia. The following applies: 10 µM.
The test system of another assay is SF-539 CNS. The conditions noted are these: 10 µM.
For a further assay, the system named is M14 melanoma. The following applies: 10 µM.
A further assay deals with HCT-15 colon. The conditions noted are these: 10 µM.
Another assay deals with HT29 colon. The following applies: 10 µM.
Another assay relates to SNB-75 CNS. The following applies: 10 µM.
The next assay concerns SNB-19 CNS. The conditions noted are these: 10 µM.
The subject of a further assay is LOX IMVI melanoma. The conditions noted are these: 10 µM.
For another assay, the system named is MOLT-4 leukemia. The following applies: 10 µM.
A further assay concerns SR leukemia. The conditions noted are these: 10 µM.
Another assay relates to RPMI-8226 leukemia. The conditions noted are these: 10 µM.
A further assay has as its system SK-OV-3 ovarian. The following applies: 10 µM.
For the next assay, the system named is MDA-MB-468 breast. The following applies: 10 µM unless noted.

About 83,000 compounds went through this panel and 20% of them were active in at least one assay; those are over-represented in the sample as a whole.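 Assay: single dose, 48 h. Readout: percent growth (0 = no net growth; negative = cell death). Active: <10.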 Values without a mark were called inactive. Active and inactive are the calls of the source.

Regarding `C#CCOc1cc(N(CC)CC)ccc1C(C(=O)NC(C)(C)C)N(C(=O)C1CCc2cc(F)ccc2O1)c1ccc(F)cc1F` (stereo not given), the growth is 42.9% in the assay with NCI-H226 lung; 81.6% in the assay with NCI-H322M lung; 51.6% in the assay with HOP-62 NSCLC; 26.4% in the assay with NCI-H460 lung; 30.7% with NCI-H522 lung; 25.8% with COLO 205 colon. Moreover, the growth is 50.1% in the assay with DU-145 prostate; 18.3% in the assay on K-562 leukemia; 55.9% in the assay on SF-539 CNS; 43.3% in the assay with M14 melanoma; 34.9% in the assay with HCT-15 colon; 58.3% with HT29 colon. The growth was 64.4% in the assay on SNB-75 CNS; 39.8% with SNB-19 CNS; -5.11% (active) in the assay on LOX IMVI melanoma; 6.84% (active) with MOLT-4 leukemia; 26.6% in the assay on SR leukemia; 25.6% in the assay with RPMI-8226 leukemia. Further, the growth in the assay on SK-OV-3 ovarian is 46.8%; in the assay on MDA-MB-468 breast it was 20.9%.
Take `COc1ccc(Cc2nn(CC(=O)N/N=C/c3ccc(Br)cc3)c(=O)c3c(C)noc23)cc1`: the growth in the assay with NCI-H226 lung is 55.3%; in the assay with NCI-H322M lung, 62.6%; in the assay on HOP-62 NSCLC, 2.75% (active); in the assay on NCI-H460 lung, 9.38% (active); in the assay on NCI-H522 lung it was 29.2%; in the assay with COLO 205 colon, 52.2%. Besides, the growth is 55.4% in the assay with DU-145 prostate; 51.8% with K-562 leukemia; 13% in the assay on SF-539 CNS; 57.6% with M14 melanoma; 63.8% in the assay with HCT-15 colon; 63.4% with HT29 colon. The growth in the assay on SNB-75 CNS is -30.1% (active); with SNB-19 CNS it was 21.6%; in the assay on LOX IMVI melanoma it was 25.9%; in the assay on MOLT-4 leukemia it was 63.2%; in the assay with SR leukemia it was 38.5%; in the assay with RPMI-8226 leukemia it was 55.4%. The results for the growth with SK-OV-3 ovarian and with MDA-MB-468 breast were -30% (active) and 26.4%, respectively.
As to `CCOC(=O)c1ccc(NC(=O)CSC(CC(=O)c2sc(Nc3ccccn3)nc2C)c2ccccc2F)cc1` (stereo not given), the growth in the assay on NCI-H226 lung was 4.65% (active); with NCI-H322M lung it was 17.5%; in the assay on HOP-62 NSCLC, 3.54% (active); with NCI-H460 lung, -40.7% (active); in the assay with NCI-H522 lung it was -22.7% (active); with COLO 205 colon it was -34.1% (active). Further, the growth in the assay with DU-145 prostate was 1.39% (active); in the assay on K-562 leukemia, 5.79% (active); with SF-539 CNS it was -27.3% (active); in the assay on M14 melanoma it was 0.872% (active); with HCT-15 colon, -42% (active); in the assay on HT29 colon, -28.3% (active). In addition, the growth in the assay on SNB-75 CNS is -3.07% (active); in the assay on SNB-19 CNS, 21.1%; in the assay with LOX IMVI melanoma, -76.8% (active); in the assay on MOLT-4 leukemia, 11.5%; in the assay with SR leukemia, 4.27% (active); in the assay with RPMI-8226 leukemia it was -14.2% (active). In addition, the growth in the assay on SK-OV-3 ovarian was 5.92% (active); in the assay with MDA-MB-468 breast, 3.8% (active).
`CCOc1ccc(/C=N/NC(=O)Cn2nc(Cc3ccc(OC)cc3)c3onc(C)c3c2=O)cc1`: the growth was 6.7% (active) with NCI-H226 lung; 62.1% in the assay with NCI-H322M lung; 7.48% (active) in the assay with HOP-62 NSCLC; -7.59% (active) in the assay with NCI-H460 lung; 46.6% in the assay with NCI-H522 lung; 50.4% with COLO 205 colon. Further, the growth with DU-145 prostate was 14.4%; in the assay on K-562 leukemia, 44.7%; with SF-539 CNS it was -32.6% (active); with M14 melanoma, 39%; in the assay on HCT-15 colon it was 49.9%; in the assay on HT29 colon, 16.6%. Further, the growth was -39.9% (active) in the assay with SNB-75 CNS; 29% with SNB-19 CNS; 4.69% (active) with LOX IMVI melanoma; 58.3% in the assay with MOLT-4 leukemia; 29.8% with SR leukemia; 67.9% in the assay with RPMI-8226 leukemia. In addition, the growth was -26.6% (active) in the assay with SK-OV-3 ovarian and 40.4% in the assay on MDA-MB-468 breast.
As to `C#C[C@]1(O)CC[C@H]2[C@@H]3CC=C4c5sc(Nc6ccc(C(F)(F)F)cn6)nc5CC[C@]4(C)[C@H]3CC[C@@]21C`, the growth with NCI-H226 lung is 16.2%; in the assay on NCI-H322M lung, 13.7%; in the assay with HOP-62 NSCLC it was 10.9%; in the assay with NCI-H460 lung, -35.8% (active); with NCI-H522 lung, -51.1% (active); with COLO 205 colon, -87% (active). The growth with DU-145 prostate was 8.36% (active); in the assay on K-562 leukemia it was 7.48% (active); in the assay on SF-539 CNS it was -45.3% (active); with M14 melanoma it was -21.4% (active); in the assay with HCT-15 colon, -34.8% (active); in the assay on HT29 colon, -31.8% (active). Further, the growth in the assay with SNB-75 CNS is 28.5%; in the assay with SNB-19 CNS, 8.33% (active); with LOX IMVI melanoma, -98.5% (active); in the assay with MOLT-4 leukemia, -8.2% (active); with SR leukemia, 1.07% (active); in the assay on RPMI-8226 leukemia it was -6.6% (active). Also, the growth with SK-OV-3 ovarian is -4.49% (active); in the assay on MDA-MB-468 breast it was 4.25% (active).
On to `Cc1ccc(S(=O)(=O)N2CCN(S(=O)(=O)c3oc(-c4ccccc4)nc3C#N)CC2)cc1`, for which the growth is 69.2% in the assay on NCI-H226 lung; 84.8% in the assay with NCI-H322M lung; 100% with HOP-62 NSCLC; 76.2% with NCI-H460 lung; 64.1% in the assay on NCI-H522 lung; 92.3% with COLO 205 colon. The growth is 85.6% in the assay on DU-145 prostate; 66.1% in the assay with K-562 leukemia; 101% with SF-539 CNS; 84.8% in the assay with M14 melanoma; 82.5% in the assay with HCT-15 colon; 80.2% in the assay with HT29 colon. Also, the growth in the assay with SNB-75 CNS was 92.6%; with SNB-19 CNS it was 78.6%; in the assay on LOX IMVI melanoma, 8.41% (active); in the assay with MOLT-4 leukemia it was 56.8%; with SR leukemia it was 31.4%; in the assay with RPMI-8226 leukemia it was 74.7%. Moreover, the growth in the assay on SK-OV-3 ovarian was 87.9%; in the assay with MDA-MB-468 breast it was 66.2%.
For `Fc1ccc(/C=C/c2nc3ccccc3n3c(-c4ccc(Cl)cc4)nnc23)cc1`, the growth is 77.4% in the assay on NCI-H226 lung; 89.6% with NCI-H322M lung; 107% in the assay on HOP-62 NSCLC; 59.6% in the assay on NCI-H460 lung; -81.7% (active) in the assay on NCI-H522 lung; 67.8% with COLO 205 colon. The growth in the assay on DU-145 prostate was 68%; in the assay with K-562 leukemia, 10%; in the assay with SF-539 CNS, 85.5%; in the assay on M14 melanoma, 63.8%; with HCT-15 colon, 24%; in the assay with HT29 colon it was 59.5%. In addition, the growth in the assay with SNB-75 CNS is 86.8%; in the assay with SNB-19 CNS, 86.2%; with LOX IMVI melanoma it was -89.2% (active); in the assay with MOLT-4 leukemia, 2.97% (active); in the assay with SR leukemia, -3.04% (active); in the assay on RPMI-8226 leukemia, 53.5%. The growth was 104% in the assay with SK-OV-3 ovarian and -2.32% (active) in the assay on MDA-MB-468 breast.
Consider `O=[N+]([O-])c1cccc(-c2nnc3c(/C=C/c4ccccc4O)nc4ccccc4n23)c1`, for which the growth in the assay with NCI-H226 lung is 33.1%; in the assay with NCI-H322M lung it was 55.8%; in the assay with HOP-62 NSCLC, 52.8%; in the assay on NCI-H460 lung, 28.8%; with NCI-H522 lung it was 55.3%; in the assay with COLO 205 colon, 41.3%. Besides, the growth is 63% in the assay on DU-145 prostate; 24.1% in the assay with K-562 leukemia; 46.2% in the assay on SF-539 CNS; 29.8% in the assay with M14 melanoma; 52.5% in the assay on HCT-15 colon; 48.6% with HT29 colon. The growth with SNB-75 CNS was 102%; in the assay on SNB-19 CNS, 87%; with LOX IMVI melanoma, 56.1%; in the assay with MOLT-4 leukemia, 38.7%; in the assay with SR leukemia, 51.8%; in the assay on RPMI-8226 leukemia it was 54.9%. Further, the growth is 75.7% in the assay on SK-OV-3 ovarian and 52% in the assay on MDA-MB-468 breast.
